The list is not random: actives were taken first. Their share in the collection is about 3.5%.
MITF inh = MITF inhibitors, primary screen, biochemical, AlphaScreen, human. inhibition, % at 2.6 µM. AlphaScreen MITF homodimerization, bead proximity signal. hit rate 0.91% among 650,000. Microphthalmia-associated transcription factor (Homo sapiens), O75030; in the data active = inhibition above about 50%;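 also: 0% = vehicle wells with protein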
GPR151 ag = activators of human GPR151, primary screen, cell-based, PathHunter beta-arrestin, luminescence. G-protein coupled receptor 151 (Homo sapiens), Q8TDV0. PathHunter beta-arrestin GPR151 cells. activation, % at 11.2 µM. hit rate 1% among 650,000. AID 1508602, 2020; in the data active = activation above about 4.9%;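 also: 0% = median of compound wells and 100% = cells with positive control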
Target sequence (Q8TDV0 whole entry, looked up): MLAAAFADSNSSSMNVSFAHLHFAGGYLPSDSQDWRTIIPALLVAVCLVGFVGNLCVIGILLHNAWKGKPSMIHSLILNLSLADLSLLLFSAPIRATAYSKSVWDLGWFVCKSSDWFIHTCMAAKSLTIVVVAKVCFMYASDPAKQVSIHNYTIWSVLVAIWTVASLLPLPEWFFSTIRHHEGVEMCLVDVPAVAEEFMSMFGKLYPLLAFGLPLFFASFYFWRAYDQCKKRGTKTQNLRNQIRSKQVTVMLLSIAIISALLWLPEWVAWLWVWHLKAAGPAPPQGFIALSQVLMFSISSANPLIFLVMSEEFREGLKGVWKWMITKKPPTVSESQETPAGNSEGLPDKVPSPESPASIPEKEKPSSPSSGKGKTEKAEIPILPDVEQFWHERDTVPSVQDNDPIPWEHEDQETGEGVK
FBW7 act = FBW7 E3 ligase activators, primary screen, biochemical, AlphaScreen, human; F-box/WD repeat-containing protein 7 (Homo sapiens), Q969H0; AlphaScreen FBW7–phospho-cyclin E peptide binding, activator screen; normalized activity (activation), % at 26.1 µM; hit rate 0.13% among 650,000; AID 1259310, 2017; in the data active = normalized activity above about 1.9%;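 also: purified mutant Fbw7 with reduced substrate affinity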
TEAD-YAP inh = TEAD-YAP interaction inhibition, primary screen, TEAD-YAP interaction inhibitor project, luminescence, HEK-TIYL cells. AID 1259422, 2018. inhibition, % at 9.12 µM. TEAD-Gal4/YAP UAS-luciferase luminescence. hit rate 1.4% among 640,000; in the data active = inhibition above about 32%;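 also: 0% = median of test compound wells and 100% = reference inhibitor wells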
MITF confirm = MITF inhibitors, retest of hits, confirmation, biochemical, AlphaScreen, triplicate; shares compounds with MITF inh; AlphaScreen MITF homodimerization, biotin/His-MITF beads; inhibition, % at 2.6 µM; hit rate 16% among 4,700;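 active = inhibition above a cutoff derived from the DMSO control wells, cut at about 28% in these data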;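 also: 0% = MITF dimer wells with DMSO only; inhibitors lower the bead chemiluminescence by keeping MITF from dimerizing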
AlphaScreen DR = AlphaScreen optical interference compounds, dose response, counter-screen, biochemical, HTS. AlphaScreen optical interference counterscreen, cell-free. IC50, µM. shares compounds with MITF inh. AID 1259373, 2018. hit rate 6% among 480; call rule not given here
AlphaScreen intf2 = AlphaScreen optical interference compounds, counter-screen for MITF inhibitor project, biochemical, triplicate; shares compounds with MITF inh; LysRS AlphaScreen counterscreen, signal interference; inhibition, % at 2.6 µM; hit rate 7.6% among 4,700; AID 1259376, 2018;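 active = inhibition above a cutoff derived from the DMSO control wells, cut at about 30% in these data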
Starred values were filed as active, the others as inactive; . = no result shown.

SMILES | MITF inh | GPR151 ag | FBW7 act | TEAD-YAP inh | MITF confirm | AlphaScreen intf2 | others
O=C(Cn1cnc2ccccc2c1=O)N1CCN(c2ccc(-c3ccccn3)nn2)CC1 | 116* | 3 | -1 | 6 | 112* | 101*
Brc1cccc(OCCn2cnc3ccccc32)c1 | 68* | 0 | 0 | -3 | 4 | 16
S=C(NC1CCCCC1)N1CCN(Cc2ccco2)CC1 | -21 | 3 | 0 | -16 | . | .
COC(=O)CN(c1ccccn1)S(=O)(=O)c1ccccc1 | 61* | 0 | 0 | 4 | -6 | -8
Cc1cc(C(C)(C)C)ccc1OCCN1CCN(C)CC1 | 87* | 1 | 0 | 2 | 27 | 20
O=C(c1ccc(-c2ccccc2)cc1)N1CCN(Cc2cccnc2)CC1 | 68* | 1 | 0 | -10 | 19 | 15
COc1ccc(OCC(=O)Nc2nn3c(-c4cccc(OC)c4)nnc3s2)cc1 | -22 | -1 | 0 | 4 | . | .
O=C(NC1CC1)c1ccc(-c2nc3ncnc(NCCOc4ccccc4)c3[nH]2)cc1 | -2 | -1 | 0 | -3 | . | .
O=C(NCCN1CCN(c2cccc(Cl)c2)CC1)Nc1ccccc1 | -11 | 0 | 0 | 2 | . | .
CCOc1cccc2c1OC1(C)CC2NC(=O)N1c1ccc(C)c(C)c1 (stereo not drawn) | -6 | 1 | 0 | 9 | . | .
O=C(NCc1ccccc1)N1CCN2C(=O)[C@@H]3CSCN3C(=O)[C@H]2C1 | 75* | -1 | 0 | 2 | 75* | -5 | AlphaScreen DR=>6.5
CCOC(=O)c1c[nH]c2ccc3c(cc(-c4ccccc4)n3C)c2c1=O | 1 | -2 | 0 | -4 | . | .
Nc1c[n+]2c(n1-c1ccc(Br)cc1)CCCCC2 | 1 | 1 | 0 | 3 | . | .
Cc1[nH][nH]c(=O)c1C(c1ccccc1OCc1ccc(Br)cc1)c1c(C)[nH][nH]c1=O | 66* | 0 | -1 | -11 | 46* | 7
Cc1nc(Sc2nnc3cc(C)c4ccccc4n23)c2c3c(sc2n1)CCCC3 | -15 | -1 | 0 | 0 | . | .
COc1cccc(CC(=O)N2CCC3(CC2)OCc2ccccc2O3)c1 | 18 | 0 | 0 | -6 | . | .
CCCCN(CC)C(=O)c1c[nH]c2ccc(S(=O)(=O)N(C)c3ccc(Cl)cc3)cc2c1=O | -4 | 1 | 0 | -1 | . | .
Cn1ccnc1C(NC(=O)Cc1ccc(O)cc1)c1ccccc1 (stereo not drawn) | -1 | 0 | 0 | -10 | . | .
COc1cc(OC)nc(CSCCNC(=O)CCl)n1 | -1 | 1 | 0 | 10 | . | .
CC1(NCC(O)COc2ccccc2)CCS(=O)(=O)C1 (stereo not drawn) | 65* | 0 | 0 | 8 | 2 | -2
COC(=O)C(C)CN1CCN(C)CC1 (stereo not drawn) | 60* | 0 | 0 | -3 | -23 | -6
COc1cc(CN2CCC(C(=O)N3CCN(Cc4ccccc4)CC3)CC2)ccc1O | 60* | 0 | 0 | 2 | -1 | 0
COc1cc(CN2CCSCC2)ccc1OCc1ccccc1 | 53* | 1 | 0 | -50 | 14 | 24
COc1ccc(CN2CCN(Cc3cc(OC)c(OC)cc3[N+](=O)[O-])CC2)c(OC)c1 | 80* | 0 | 0 | 2 | 10 | 12
CC(C)(C)NCC(=O)Nc1c2c(nc3c1CCC3)CCCC2 | 75* | 0 | 0 | 5 | 3 | -3
SMILES | MITF inh | GPR151 ag | FBW7 act | TEAD-YAP inh | MITF confirm | AlphaScreen intf2 | others
Cc1cc(N)c(O)c2ncccc12 | 81* | 0 | 0 | 6 | 104* | 101*
C=CCc1cc(C)ccc1OCCCN1CCCC1 | 55* | 0 | 0 | 13 | 0 | 9
COc1cccc(CN2CCN(Cc3cccc(OC)c3OC)CC2)c1OC | 74* | 0 | 0 | -2 | 6 | 10
COc1ccc2ccccc2c1CN1CCSCC1 | 54* | 0 | 0 | 14 | -6 | -5
O=C(Nc1ccc2c(c1)OCO2)c1cc(F)c(F)c(F)c1F | 30 | -1 | 0 | -5 | . | .
O=S(=O)(/C=C/c1ccccc1)N1CCN(C/C=C/c2ccccc2)CC1 | 11 | 0 | 0 | 1 | . | .
COc1ccc(/C=C2\Oc3c(ccc(O)c3CN3CCCC3)C2=O)cc1 | 15 | 0 | 0 | 2 | . | .
CCCC(=O)Nc1ccccc1C1(C)CC1 | 59* | -1 | 0 | 3 | -3 | -17
COc1ccccc1C(=O)Nc1ccc2nc(SCC(=O)N3CCc4ccccc43)sc2c1 | 3 | 0 | 0 | -6 | . | .
COc1cc(Nc2nc(-c3ccc(N4CCOCC4)nc3)ncc2C)cc(OC)c1OC | 5 | -1 | 0 | 30 | . | .
CCOc1ccc(CN2CCN(Cc3ccccc3[N+](=O)[O-])CC2)cc1 | 56* | 2 | 0 | 10 | 4 | 4
C=CCc1cc(OC)ccc1OCCCNCCOC | 62* | 0 | 0 | 1 | -1 | 7
Cc1cc(CSC(=N)N)c(O)c(C(C)(C)C)n1 | 10 | 1 | 0 | 7 | . | .
C=CCc1cc(OC)ccc1OCCN(C)C | 63* | 2 | 0 | 13 | 3 | 10
Cc1ccc(/C=C(\NC(=O)c2ccccc2)C(=O)NCC(=O)O)cc1 | 14 | 2 | 0 | -1 | . | .
COc1cc(OC)cc(C(=O)N2CCN(Cc3cccnc3)CC2)c1 | 66* | -2 | 0 | 24 | 8 | 18
Fc1cccc(Nc2nc3nonc3nc2Nc2cccc(F)c2)c1 | -5 | 0 | 0 | 24 | . | .
O=C(N/N=C/c1ccc(O)cc1)C(O)C(O)C(=O)N/N=C/c1ccc(O)cc1 (stereo not drawn) | 5 | 1 | 1 | 2 | . | .
COc1cccc(OC)c1C(=O)N1CCN(Cc2ccccc2C(F)(F)F)CC1 | 52* | 0 | 0 | -3 | -17 | 8
O=C(C(c1ccccc1)c1ccccc1)N1CCN(Cc2ccc(F)cc2)CC1 | 62* | -2 | 0 | 6 | 9 | 23
O=C(CN(c1ccc(Cl)c(Cl)c1)S(=O)(=O)c1ccccc1)Nc1ccccc1[N+](=O)[O-] | 4 | 0 | 0 | 8 | . | .

Assay outcomes as filed in PubChem BioAssay.
